Bioassay records from PubChem.
DT40 TDP1 no CPT: qHTS for Inhibitors of human tyrosyl-DNA phosphodiesterase 1 (TDP1): qHTS in cells in absence of CPT. Potency, µM (highest dose often 46.2 µM), for inactives: top-dose activity change, negative = growth inhibition, actives largely listed as inhibitors. DT40 Tdp1-/- hTDP1 cells, no CPT, ATP luminescence, 48 h. AID 686978, 2013. 420,000 tested, 15% active; note: nearly all actives have a fitted effect of over 55% in size
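Chicken DT40 Tdp1-/- cells stably complemented with human TDP1 were seeded at 400 cells/well with DMSO in place of 20 nM camptothecin. After compound pinning, cells grew at least 48 hr at 37 °C; viability read by CellTiter-Glo luminescence.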
HT1080 IDH1KD tx: qHTS for induction of synthetic lethality in tumor cells producing 2HG: qHTS for the HT-1080-IDH1KD cell line | HT-1080 IDH1 knockdown viability, ATP luminescence, 48 h | Potency, µM (titrated, usually from 46.1 µM), without a hit: at the highest dose activity, negative = toxicity, actives largely listed as cytotoxic | 360,000 tested, 2% active;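 note: 0% = DMSO wells and -100% = cell-free medium wells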
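Using the IDH1-knockdown HT-1080 line run in the same batch and compound series as the NT line, viability after 48 h at 37 °C was determined by CellTiter-Glo luminescence and expressed as % activity.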
DT40 TDP1 CPT: qHTS for Inhibitors of human tyrosyl-DNA phosphodiesterase 1 (TDP1): qHTS in cells in presence of CPT; 420,000 tested, 12% active; chicken DT40 Tdp1-/-;hTDP1 cells + 20 nM CPT, ATP luminescence, 48 h; AID 686979, 2013; Potency, µM (doses to about 46.2 µM), for inactives: at the top dose activity change, negative = growth inhibition, actives largely listed as inhibitors; note: nearly all actives have a fitted effect of over 55% in size
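Cell growth measured by CellTiter-Glo luminescence after a minimum 48 h, 37 C compound exposure with 20 nM CPT in Tdp1-knockout DT40 cells stably expressing hTDP1, seeded 400/well; qHTS titration format.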
KB-3-1 cytotox: qHTS assay for MDR1-selective chemotherapeutics: Primary screen using the parental adenocarcinoma cell KB-3-1; KB-3-1 viability, CellTiter-Glo ATP luminescence, 72 h; Potency, µM (highest dose often 46.1 µM), hits mostly cytotoxic; 400,000 tested, 1.4% active; note: nearly all actives have a fitted effect of over 60% in size
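Cells are dispensed, compounds pinned in, plates held at 37 °C for 72 h, then CellTiter-Glo is added and luminescence read after 10 minutes. Cell line: parental KB-3-1 in phenol-red-free DMEM, 10% FBS.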
HT1080NT lethal: qHTS for induction of synthetic lethality in tumor cells producing 2HG: qHTS for the HT-1080-NT fibrosarcoma cell line | Potency, µM (top dose mostly 46.1 µM), without a hit: at the highest dose activity, negative = less viability, usual class: cytotoxic | HT-1080-NT fibrosarcoma viability, CellTiter-Glo ATP luminescence, 48 h | 360,000 tested, 1.6% active;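 note: NT is the 2HG producing partner of a matched IDH1 knockdown line; 0% = DMSO-treated cells and -100% = media-only wells without cells; nearly all actives have a fitted effect of over 55% in size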
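Compounds were tested in concentration-response format on HT-1080-NT cells for 48 hours at 37 degrees C. Cell viability came from CellTiter-Glo luminescence; curves were classified by r2, response magnitude and activity.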
KB-V1 cytotox: qHTS assay for MDR1-selective chemotherapeutics: Primary screen using the drug-selected MDR subline cells KB-V1 | KB-V1 MDR cells viability, CellTiter-Glo, 72 h | Potency, µM (titrated, usually from 46.1 µM), usual class: cytotoxic | 400,000 tested, 3.4% active; note: nearly all actives have a fitted effect of over 60% in size
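Cytotoxicity via CellTiter-Glo luminescence after 72 h compound exposure at 37 degrees C. Cells: drug-selected KB-V1 line, DMEM phenol-red free plus 10% FBS. Compounds tested at multiple concentrations; normalized data fitted to concentration-effect curves.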
* hit, by the source's call; i = inactive; u = inconclusive; x = no result given; [ ] = another dose, or the depositor's remark. An excerpt weighted towards active compounds, which were near 19% of everything screened. Calls come from the whole dose curve; as a rule, active = well fitted curve in the direction sought with a large enough effect; inconclusive = small, poorly fitted or top-dose-only effect, or another doubt; inactive = no such curve, though single readings can be large; an effect the other way counts as inactive or inconclusive. Unless noted, % is set by controls: 0 for no effect and ±100 for the full control effect; potency is the fitted concentration of half-maximal effect.

SMILES	DT40 TDP1 no CPT	HT1080 IDH1KD tx	DT40 TDP1 CPT	KB-3-1 cytotox	HT1080NT lethal	KB-V1 cytotox
CSc1cccc(NC(=S)N2CCC(c3ccccc3)C2)c1 (centres undefined)	16µM*	-6%	-17%	i	-24%	i
CCCn1nnc(NC(=S)NC(=O)Cc2ccccc2)n1	23µM*	u	u	i	-24%	i
CNC(=S)N/N=C(\C)c1ccc(Cl)s1	4.6µM*	14%	2.9µM*	i	14%	i
COc1ccc(-c2cc(-c3ccccc3)c(C#N)c(SCC(=O)Nc3ncc(C)s3)n2)cc1	u	0%	-20%	i	-10%	u
Cc1cc(C)c(NC(=O)c2ccc3c(c2)NC(=O)C(C)S3)c(C)c1 (centres undefined)	-15%	2%	-29%	i	12%	i
CCOC(=O)C1CCN(C(=O)Cn2ncc3c4ccccc4n(Cc4ccc(F)cc4)c3c2=O)CC1	1.8µM*	x	3.3µM*	i	x	i
O=C(CC(=O)c1ccccc1O)c1cccc(F)c1	4.1µM*	u	6.5µM*	u	u	u
O=C(Nc1nnc(COc2ccc(Cl)cc2)s1)c1cccs1	12µM*	20%	15µM*	u	10%	u
O=C(Nc1ccc(CN2CCCCC2)cc1)Nc1ccccc1Cl	u	-4%	u	i	-18%	i
CCOC(=O)c1c(C)oc2c1c(C(c1ccncc1)N1CCOCC1)c(O)c1ccccc12 (centres undefined)	u	u	21µM*	u	u	i
O=C(N/N=C/c1cc([N+](=O)[O-])ccc1O)c1cccc(N2CCCC2=O)c1	10µM*	u	15µM*	u	u	i
Cc1ccc2c(c1)nnn2C1CCN(CC(=O)N(c2ccccc2)c2ccccc2)CC1	13µM*	-4%	13µM*	u	-24%	9.2µM*
Cc1cc(C(=O)COc2ccc(Br)cc2F)c(C)n1CC1CCCO1 (centres undefined)	u	-3%	-22%	i	3%	i
CC(=O)Nc1ccc(C=CC=Cc2cccc([N+](=O)[O-])c2)cc1	u	-30%	29µM*	i	-2%	21µM*
Cc1ccccc1Cn1nc(C)c(NC(=O)c2noc3c2CCc2ccccc2-3)c1C	13µM*	-5%	21µM*	i	13%	u
C[C@H](O)Cc1cn(-c2cc3cc(C#Cc4ccsc4)ccc3oc2=O)nn1	-3%	0%	-11%	i	-3%	i
CCC(=O)Nc1cccc2c1C(=O)N(C)C2=O	-14%	-2%	-12%	i	1%	i
CCOc1ccc(S(=O)(=O)N2CCN(c3nc(-c4ccccc4)nc4ccccc34)CC2)cc1	-16%	13%	5%	x	14%	x
Cc1ccc(C(=O)NCC(c2ccco2)S(=O)(=O)c2ccccc2)cc1C (centres undefined)	u	x	u	i	x	i
Cc1ccc(C(=O)NCCN2CCC(n3c(=O)[nH]c4ccccc43)CC2)cc1F	-33%	-15%	-28%	u	-32%	i
O=[N+]([O-])c1cncc([N+](=O)[O-])c1Nc1ccccc1Cl	23µM*	-1%	18µM*	i	-1%	i
COc1ccc(C(=O)N2CCc3cc(OC)c(OC)cc3C2COc2ccc3c(C)cc(=O)oc3c2)c(OC)c1 (centres undefined)	-21%	x	2%	u	x	i
COc1ccc(S(=O)(=O)N2CCCN(S(=O)(=O)c3ccc(OC)cc3C)CC2)c(C)c1	u	-12%[9.24 µM]	23µM*	i	-23%	u
Cc1cc[n+](CCC2CCCCC2)c2ccccc12	0.89µM*	x	1.3µM*	2.1µM*	x	i
COc1ccc(C(=O)OCc2cc(=O)oc3cc(C)ccc23)cc1S(=O)(=O)N1CCOCC1	u	1%	-22%	i	1%	i
SMILES	DT40 TDP1 no CPT	HT1080 IDH1KD tx	DT40 TDP1 CPT	KB-3-1 cytotox	HT1080NT lethal	KB-V1 cytotox
COCCn1c(=O)[nH]c2cc(C(=O)N3CCN(Cc4ccc5c(c4)OCO5)CC3)ccc2c1=O	-2%	1%	-30%	i	5%	i
O=C(Nc1ccc2ccccc2n1)c1ccccc1Cl	u	-8%	u	i	-6%	i
C=CCn1c(SCC(=O)Nc2cc(C)on2)nc2ccccc21	-12%	6%	-23%	i	9%	i
COc1ccc(NC(=O)Cn2c(=O)n(CCc3ccccc3)c(=O)c3ccccc32)cc1	u	x	-27%	i	x	i
C(=N\Nc1nc2ccccc2[nH]1)/c1ccc2c(c1)OCCO2	u	u	u	u	-8%	i
O=c1oc2ccccc2c(N2CCCCC2)c1CN1CCCCC1	-5%	5%	-12%	i	12%	i
CNC(=O)C1CCC(Cn2c(=O)c3sccc3n(CC(=O)Nc3cc(F)ccc3F)c2=O)CC1 (centres undefined)	u	x	u	i	x	i
O=C(NCCc1csc(-c2cccnc2)n1)c1ccc(F)c(F)c1	x	x	x	i	x	13µM*
O=C(NC(=S)N1CCN(c2nc(-c3ccccc3)cs2)CC1)c1cccnc1	u	-5%	u	i	-7%	21µM*
CN1CCN(c2ncc3ncc(=O)n(CCc4ccccc4)c3n2)CC1	2%	x	4%	x	x	x
COC(=O)c1ccc(CSC2=NC[C@@H]3[C@@H]4C(=O)N(Cc5ccccc5)C(=O)[C@@H]4[C@](C)(C(=O)OC)N23)cc1	16µM*	8%	u	i	11%	i
COc1cc(NC(=S)N2CCN(CCO)CC2)c(OC)cc1Cl	-6%	0%	-12%	i	-1%	i
Cc1nc(SCC(=O)Nc2ccc(F)cc2)c(C#N)c(C)c1CC(=O)c1ccc(Br)cc1	u	-11%	16µM*	16µM*	-14%	u
CCCCOC(=O)c1ccc(NC(=O)Nc2ccc(OC)c(OC)c2)cc1	u	u	u	u	-5%	i
c1ccc2c(c1)CC/C2=N/Nc1nc2ccccc2[nH]1	18µM*	u	u	i	u	u
O=C(CCCSc1nnnn1-c1cccc2ccccc12)c1ccc(F)cc1	21µM*	u	-16%	i	-5%	u
CN(C)S(=O)(=O)c1ccc(C(=O)Nc2c(C(=O)Nc3ccc(F)cc3)oc3ccccc23)cc1	u	x	-12%	i	x	i
